The values that follow come from PubChem BioAssay.

Molecules are shown by their SMILES. Active and inactive are the calls of the source.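 Rule for the calls: active = z-score of at least 1.8 in each of two replicates, scored against plate mean and spread of sample wells; inactive = the rest.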

A short description of this test: viability rescue of complex I mutant cybrids, primary screen, cell-based, galactose medium, ATP luminescence (AID 1645843).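 Note: positive z means more ATP and so rescue of galactose-driven cybrid death.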 The following applies: complex I mutant cybrid cells, 72 h, stronger effect = higher value.
For the compound `O=C(C1CCCCCC1)N1CCC(Cn2cc(CCCO)nn2)CC1`, the z-score was -0.325 (inactive).
As for `CC(C)CN1CCN(c2ccc(C(F)(F)F)cn2)C(C)C1=O` (stereo not given), the z-score was -0.56 (inactive).
The value for `CC(CC12CC3CC(CC(C3)C1)C2)n1cnc2nccnc2c1=O` (stereo not given) was 1.54 (inactive); that for `CCCCn1cc(-c2cc(C(=O)N3CCCC3C)c3cccc(C)c3n2)cn1` (stereo not given) was 1.28 (inactive); that for `CCC(CC)(CCC#N)CNCC1(N2CCOCC2)CCCC1` was -0.575 (inactive).
On to `CC(C)CCC(C)N[C@H](CO)Cc1ccccc1` (stereo not given in full), for which the z-score is -0.5 (inactive).
As for `CC(=O)c1c(C)nn(CC(=O)Nc2ccc(N3CCOCC3)cc2)c1C`, the figure is -0.6 (inactive); as for `CCCOC1CCCN(C2CCN(c3ccc(F)c(F)c3)CC2)C1` (stereo not given), -0.725 (inactive); as for `CCC(C)C(c1nc(C(C)C)no1)N1Cc2ccccc2C1=O` (stereo not given), -0.17 (inactive).
As for `COc1ccc(-c2ncnc3sc(C)c(C)c23)c(OC)c1`, the figure is 0.66 (inactive); as for `C=C1C(C)(C)[C@H]2CC[C@]1(C(=O)N1CCC(n3cc(CC(C)C)nn3)CC1)C2`, -0.52 (inactive).
The value for `Cc1nn(C)c(C)c1-c1ccnc(NCc2cnc3ccccn23)n1` was -0.925 (inactive); that for `CC(O)Cc1cn(CC2CCN(C(=O)C3CCCCCC3)CC2)nn1` (stereo not given) was -0.51 (inactive).
`Cc1nnc(NC(=O)N2CCCN(c3ccncc3C)CC2)s1`: the z-score was -0.57 (inactive).
As for `Cc1nsc(NC(=O)NC(C)c2ccc(Cl)cc2)n1` (stereo not given), the figure is -0.26 (inactive); as for `CN1CCN(CC(C)(C)C)CC1CCO` (stereo not given), -0.57 (inactive); as for `CCC(C)(C)NCc1c(C)cc(C)c(CO)c1C`, -0.525 (inactive).
Regarding `CCN(C(=O)c1cc(-c2cnc(C(C)C)nc2)nc2cc(F)ccc12)C(C)C`, the z-score is -0.47 (inactive).
In the case of `Cc1cc(CC(=O)Nc2cc(C)nn2C2CCCCC2)on1`, the z-score is 0.225 (inactive).
As for `COC(=O)CCC(=O)N1CCc2[nH]nc(-c3ccc4c(c3)OCO4)c2C1`, the figure is -0.12 (inactive); as for `CNCc1cn(C2CCN(CCC(C)CCCC(C)(C)O)CC2)nn1` (stereo not given), -0.56 (inactive); as for `COc1cc(Cl)ccc1C(=O)N1CCC(Cn2cc(C3CC3)nn2)CC1`, -0.63 (inactive).
The value for `O=C(Nc1n[nH]c(Cc2ccccc2)n1)N1CCN(C(=O)c2ccco2)CC1` was 2.72 (active); that for `CCC(CC)(CCC#N)CNC1CCOC(C)(C)C1` (stereo not given) was -0.485 (inactive); that for `CCc1ncc(C(=O)N2CCCC(Cn3cc(-c4ccccc4)nn3)C2)cn1` (stereo not given) was 0.19 (inactive).
In the case of `CC(C)c1ncc(C(=O)N2CCC(n3cc(-c4ccccn4)nn3)CC2)cn1`, the z-score was 0.26 (inactive).
The value for `CN(C)Cc1cn(CC2CCN(C(=O)CC3CCCCCC3)CC2)nn1` was -0.47 (inactive).
As for `Cc1ccsc1-c1cccc(C(=O)c2nccn2C)c1`, the figure is 0.225 (inactive); as for `CC(C)(C)CN1CCN(CC2CC2)C(CCO)C1` (stereo not given), 0.35 (inactive).
As for `COc1ccc2c(c1)C=C(CNc1cccnc1)CO2`, the figure is 0.615 (inactive); as for `Cc1cc(NC(=O)CCC2CC2)n(C(C)C)n1`, -0.44 (inactive).
For the compound `CCC1(CC)CC1C(=O)N1CCCCC1CCn1ccnc1C` (stereo not given), the z-score was -0.475 (inactive).
As for `COc1ccccc1-c1noc(Cn2ncc3ccccc32)n1`, the figure is 1.12 (inactive); as for `OC1(c2ccccc2)CCN(Cc2ccc(F)cc2Cl)C1` (stereo not given), -0.93 (inactive).
The value for `Cn1ncc(NC(=O)Cn2ccc(-c3ccccc3C(F)(F)F)n2)n1` was 1.12 (inactive); that for `COC(=O)CN1CCN(c2cc(OC)ncn2)CC1=O` was -0.535 (inactive); that for `Cc1nc2cc(C(=O)N3CCN(C)C(=O)C3)ccc2s1` was -0.24 (inactive).
The value for `CC(Oc1ccc2c(c1)OCO2)C(=O)N1CCCCC1CCN1CCCC1=O` (stereo not given) was 1.73 (inactive); that for `Cc1ccc2nc(Cn3cnc4ccc(F)cc4c3=O)cn2c1` was -0.15 (inactive).
For `CCCC(C)N(CC)C(=O)c1ccc(C#CC(C)(C)O)o1` (stereo not given), the z-score is -0.525 (inactive).
